Screening data (PubChem)
TWEAK-Fn14 inh = TWEAK-Fn14 signaling inhibition | AID 1159606 | 360,000 tested, 2% active | TWEAK-stimulated Fn14 reporter cells, luciferase luminescence, 8 h | inhibition, % at 10 µM; in the data active = inhibition above about 50%
TROY NFkB inh = TROY signaling inhibition | Q293 LMP1-TROYcd NF-kB luciferase reporter, 4 h | inhibition, % at 10 µM | 360,000 tested, 0.98% active | AID 1347056;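 active = compounds whose plate-normalised and pattern-corrected inhibition of the luciferase reporter signal at the single screening dose is 50% or more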
CF NFkB block = cystic fibrosis NF-kB activation inhibition | inhibition, % at 5 µM | KKLEB NF-kB-GFP reporter, PAF-induced, GFP fluorescence overnight | 360,000 tested, 0.86% active;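 active = at least 50% inhibition at 5 µM, scaled per plate between neutral and stimulator controls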;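 also: PAF is a Pseudomonas aeruginosa culture filtrate used as stimulus; plate controls were PAF-stimulated DMSO wells for no effect and unstimulated DMSO wells for full effect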
Peg3 prom inh = inhibitors of Peg3 promoter. HeLa PEG-Prom luciferase reporter, luminescence, overnight. inhibition, % at 20 µM. 360,000 tested, 1.7% active;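 active = inhibition of at least 50% at 20 µM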
HIF-2a inh = HIF-2a inhibition; inhibition, % at 18.8 µM; 786-0 RCC cells HIF-2a reporter, luciferase luminescence, overnight; 360,000 tested, 0.72% active;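 active = inhibition of the luminescence signal of 40% or more relative to plate controls, in a single-dose primary screen at 18.75 µM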
KKLEB cytotox = CF airway cell cytotoxicity counter-screen | KKLEB CF airway cells viability, ATPlite luminescence, overnight; active compounds read low; cells stimulated with P. aeruginosa culture filtrate | activity change (cytotoxicity), % at 5 µM | 360,000 tested, 0.36% active | AID 602141;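 active = corrected activity change at or below -50% at 5 µM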
* = called active by the depositor; . = no result shown. Only some compounds are listed: those with a hit (about 4% of all), similar ones and a draw of the others.

SMILES | TWEAK-Fn14 inh | TROY NFkB inh | CF NFkB block | Peg3 prom inh | HIF-2a inh | KKLEB cytotox
COc1ccc(-c2nn(-c3ccccc3)cc2/C=N/NS(=O)(=O)c2ccccc2)cc1 | -7.2 | -49.7 | 3.6 | -159.7 | -109.7 | 7.3
O=C(Nc1ccc([N+](=O)[O-])cc1)Nc1nc(-c2ccc(Cl)s2)cs1 | 67.1* | 54.2* | 48.3 | 68.6* | 13.2 | -47.0
CC1=CC(C)(C)Nc2ccc(OC(=O)C(Cc3ccccc3)N3C(=O)c4ccccc4C3=O)cc21 (centres undefined) | 110.3* | -3.7 | 13.2 | 4.5 | 80.7* | 3.3
Cn1cc(-c2ccc3c(c2)OCO3)c2ccccc21 | 0.4 | -56.9 | 10.4 | -213.8 | -164.1 | -3.7
CCN(CC)S(=O)(=O)c1ccc(N2CCc3ccccc3C2)nc1 | 29.0 | 9.8 | 25.3 | -77.1 | -78.9 | -5.2
O=c1ccc(-c2nc3ccccc3n2C(CCc2ccccc2)c2nc3ccccc3[nH]2)c[nH]1 (centres undefined) | . | . | . | . | 0.7 | .
Oc1ccc(C[C@H]2CNCCN2CCCCC2CCCCC2)cc1 | -6.8 | -2.7 | 17.7 | 106.3* | -2.8 | -30.6
CSCC[C@@H](CO)NC(=O)[C@H]1O[C@@H](n2ccc(=O)[nH]c2=O)[C@H](O)[C@@H]1O | -7.7 | -3.0 | -46.4 | 0.3 | 4.6 | 1.0
CC1CCN(C(=O)CCN2C(=O)/C(=C/c3cccs3)SC2=S)CC1 | 39.0 | -9.2 | 15.4 | 93.8* | 22.7 | -9.3
CN(c1ccccc1)c1ccc(/C=C(\C#N)c2nnc3n2CCCCC3)cc1[N+](=O)[O-] | -40.4 | -8.0 | 30.6 | -16.3 | -56.2 | -11.4
O=C(COC(=O)c1ccc2c(c1)OCCO2)NC1CCCCC1 | -6.0 | -25.0 | -5.3 | -36.0 | -13.0 | -0.9
CCN(CC)S(=O)(=O)c1ccc2[nH]cc(C(=O)NCCC3=CCCCC3)c(=O)c2c1 | 58.5* | 43.5 | -3.5 | 46.9 | 18.4 | -4.8
Cn1cnc(C(=O)NCc2ccc(CNC(=O)OC(C)(C)C)cc2)c1C(=O)NCc1ccc(CNC(=O)OC(C)(C)C)cc1 | 58.3* | 20.8 | 12.5 | 32.0 | 20.3 | -11.8
Nc1[nH]n(-c2ccccc2)c(=O)c1N=Nc1ccc2c(c1)OCCO2 | 68.1* | 51.0* | -27.8 | -178.2 | -140.0 | -8.7
COc1ccccc1NS(=O)(=O)c1ccc(C)c(C(=O)N2CCN(c3ccc(O)cc3)CC2)c1 | -3.6 | 0.5 | 1.7 | 4.3 | -4.2 | 5.7
O=S1(=O)N=C(Oc2cccc3ccccc23)c2ccccc21 | 23.2 | 57.6* | 3.4 | 12.1 | -9.9 | -6.2
Cc1ccc(NC(=O)c2ccc([N+](=O)[O-])o2)cc1C | 11.2 | -30.2 | 81.8* | 96.9* | -17.3 | -62.7*
C[C@H]1CN([C@@H](C)CO)C(=O)CCCn2cc(nn2)CO[C@@H]1CN(C)C(=O)Nc1ccccc1C(F)(F)F | -5.2 | -2.3 | 11.1 | -11.3 | 7.3 | -7.7
CC(C)(C)n1ncc2c(=O)n(CC(=O)OCc3ccccc3)cnc21 | 99.5* | 86.5* | -2.3 | 49.2 | -23.9 | -17.7
c1ccc(-c2sc3ccccc3c2-c2ccc(OCCN3CCOCC3)cc2)cc1 | -5.2 | -1.5 | 17.5 | 14.3 | 10.9 | -3.3
Cc1cc(/C=C(\C#N)C(=O)Nc2ccc(Cl)cc2)c(C)n1-c1ccc(N2CCOCC2)c([N+](=O)[O-])c1 | 42.5 | 3.3 | 10.1 | 6.0 | 14.9 | 0.3
Cc1ccccc1Cn1ccc(NC(=O)c2cnn3c(C(F)(F)F)cc(-c4ccco4)nc23)n1 | 46.1 | 25.4 | 27.9 | 51.2* | -0.1 | -0.3
Cn1cc(Br)c(C(=O)N/N=C/c2cc3c(cc2Cl)OCO3)n1 | -45.2 | -45.2 | 2.9 | -218.8 | -225.9 | 0.7
Nc1nc2ncccn2c1-c1ccc(C(F)(F)F)cc1 | . | . | . | . | 3.8 | .
O=C(C(Br)=Cc1ccccc1)c1ccccc1 | 92.9* | -2.1 | 94.2* | 107.9* | 85.5* | -42.8
CCc1nc2c(OCc3ccc(F)c(F)c3)cccn2c1N(C)C(=O)c1cccs1 | 4.3 | -6.7 | 23.2 | 15.8 | 15.8 | -16.9
COc1ccccc1OCc1cc(-c2ccccc2)no1 | -32.2 | -76.2 | 19.9 | -311.6 | -316.5 | 6.9
COc1ccc(NC(=O)C2(C)CCN2Cc2ccc(OC(F)(F)F)cc2)cc1OC (centres undefined) | 1.1 | 14.2 | 4.1 | 13.0 | -9.7 | -6.3
CC(NCC(O)COc1ccc2ccccc2c1)c1ccccc1 (centres undefined) | -20.6 | -71.2 | 0.0 | 65.9* | 3.1 | 1.7
